From PubChem BioAssay (EPA / NIEHS)
Active and inactive are the calls of the source. How the source made its calls: active means hit-call score of the fitted dose curve at least 0.9, where 1 is the maximum; inactive means score below 0.9.

Experiments:
[1] = read-out: Vascular cell adhesion molecule 1 (VCAM1), VCAM1 (gene 7412); assay: BSK_hDFCGF_VCAM1: BioMAP Diversity Plus: hDFCGF Assay for Vascular cell adhesion molecule 1 (VCAM1) Biomarker Activity (AID 2283065); details: primary human foreskin fibroblasts; actives raise or lower the signal;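 on AC50: VCAM-1 protein level quantified by ELISA after 24 h chemical exposure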
Procedure, shortened: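 ELISA readout of VCAM-1 on human dermal fibroblast primary cultures, 24 h after chemical exposure. Gain or loss of signal fitted in both directions against DMSO baseline.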

[2] = read-out: Plasminogen activator inhibitor-1 (PAI1), SERPINE1 (gene 5054); assay: BSK_hDFCGF_PAI1: BioMAP Diversity Plus: hDFCGF Assay for Plasminogen activator inhibitor-1 (PAI1) Biomarker Activity (AID 2283066); details: primary human foreskin fibroblasts; actives raise or lower the signal
Procedure, shortened: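 PAI-1 levels in human dermal foreskin fibroblasts were quantified by ELISA 24 h after dosing, with gain or loss analysed against DMSO. Overt cytotoxicity was checked by sulforhodamine B total-protein staining in parallel cultures.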

[3] = read-out: Intercellular Adhesion Molecule 1 (ICAM1), ICAM1 (gene 3383); assay: BSK_KF3CT_ICAM1: BioMAP Diversity Plus: KF3CT Assay for Intercellular Adhesion Molecule 1 (ICAM1) Biomarker Activity (AID 2283067); details: primary human keratinocytes with fibroblasts; actives raise or lower the signal
Procedure, shortened: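 Cell-surface ICAM-1 was measured by ELISA 24 h after dosing primary human skin keratinocytes co-cultured with fibroblasts. Parallel SRB staining tracked overt cytotoxicity. Gain or loss of signal was fitted relative to DMSO.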

[4] = read-out: Interferon-gamma inducible Protein 10 (IP10), CXCL10 (gene 3627); assay: BSK_KF3CT_IP10: BioMAP Diversity Plus: KF3CT Assay for Interferon-gamma inducible Protein 10 (IP10) Biomarker Activity (AID 2283068); details: primary human keratinocytes with fibroblasts; actives raise or lower the signal
Procedure, shortened: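 ELISA read-out of IP-10 after 24 h chemical dosing of human skin primary co-culture (keratinocytes, foreskin fibroblasts). Gain or loss of signal relative to DMSO, bidirectional curve fit.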

[5] = BSK_KF3CT_SRB: Viability Assessment in the BioMAP Diversity Plus: KF3CT Assay (AID 2283069); details: primary human keratinocytes with fibroblasts
Procedure, shortened: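 Cytotoxicity was gauged by SRB staining (0.1% SRB, 10% TCA fixation, 560 nm) of parallel cultures at 24 h. The cells were primary human skin keratinocytes co-cultured with fibroblasts, and activity was fitted in both directions against DMSO.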

[6] = read-out: Interleukin-1 alpha (IL1a), IL1A (gene 3552); assay: BSK_KF3CT_IL1a: BioMAP Diversity Plus: KF3CT Assay for Interleukin-1 alpha (IL1a) Biomarker Activity (AID 2283070); details: primary human keratinocytes with fibroblasts; actives raise or lower the signal
Procedure, shortened: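 IL-1a was detected by ELISA 24 h after chemical treatment of a co-culture of human skin keratinocytes and foreskin fibroblasts. Gain or loss of signal was fitted against the DMSO baseline.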

[7] = read-out: TIMP metallopeptidase inhibitor 2 (TIMP2), TIMP2 (gene 7077); assay: BSK_KF3CT_TIMP2: BioMAP Diversity Plus: KF3CT Assay for TIMP metallopeptidase inhibitor 2 (TIMP2) Biomarker Activity (AID 2283071); details: primary human keratinocytes with fibroblasts; actives raise or lower the signal
Procedure, shortened: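 TIMP-2 measured by ELISA at 24 h in human keratinocyte/fibroblast primary co-cultures exposed to chemicals. Both increases and decreases were fitted against DMSO. Parallel cultures were stained with SRB for total protein as an overt-cytotoxicity check.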

[8] = read-out: Transforming growth factor beta 1 (TGFb1), TGFB1 (gene 7040); assay: BSK_KF3CT_TGFb1: BioMAP Diversity Plus: KF3CT Assay for Transforming growth factor beta 1 (TGFb1) Biomarker Activity (AID 2283072); details: primary human keratinocytes with fibroblasts; actives raise or lower the signal
Procedure, shortened: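 ELISA quantifies TGF-b1 at 24 h post-dose in a primary human skin co-culture of keratinocytes and fibroblasts, with gain or loss judged against DMSO. Parallel SRB total-protein staining flags overt cytotoxicity.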

[9] = read-out: C-C motif chemokine 2 (Homo sapiens) (UniProt P13500); assay: BSK_KF3CT_MCP1: BioMAP Diversity Plus: KF3CT Assay for Monocyte Chemoattractant Protein 1 (MCP1/CCL2) Biomarker Activity (AID 2283073); details: primary human keratinocytes with fibroblasts; actives raise or lower the signal
Procedure, shortened: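 ELISA read-out of MCP-1, 24 h post-dose, in primary human skin keratinocytes co-cultured with fibroblasts. Parallel SRB staining monitors cytotoxicity; changes fitted both directions relative to DMSO.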

[10] = read-out: urokinase plasminogen activator (uPA), PLAU (gene 5328); assay: BSK_KF3CT_uPA: BioMAP Diversity Plus: KF3CT Assay for urokinase plasminogen activator (uPA) Biomarker Activity (AID 2283075); details: primary human keratinocytes with fibroblasts; actives raise or lower the signal
Procedure, shortened: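 ELISA read-out of uPA 24 h after dosing human skin keratinocytes co-cultured with foreskin fibroblasts. Signal change fitted both ways relative to DMSO; sulforhodamine B on parallel cultures marks overt cytotoxicity.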

CD40, CD40 (gene 958) = assay: BSK_LPS_CD40: BioMAP Diversity Plus: LPS Assay for CD40 Biomarker Activity (AID 2283076); details: primary human HUVEC with PBMC; actives raise or lower the signal
Procedure, shortened: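 In the LPS system of human endothelial cells with peripheral blood mononuclear cells, CD40 levels were read by ELISA 24 h post-treatment. Signal changes in either direction were fitted against the DMSO baseline, with parallel SRB protein staining.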

[11] = read-out: E-selectin (Homo sapiens) (UniProt P16581); assay: BSK_LPS_Eselectin: BioMAP Diversity Plus: LPS Assay for Eselectin Biomarker Activity (AID 2283077); details: primary human HUVEC with PBMC; actives raise or lower the signal
Procedure, shortened: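 E-selectin ELISA on LPS-stimulated endothelial cell/PBMC co-cultures, read 24 h post-treatment; gains and losses fitted against DMSO. Parallel SRB staining (0.1% SRB after 10% TCA fixation, 560 nm) flags overt cytotoxicity.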

[12] = BSK_LPS_SRB: Viability Assessment in the BioMAP Diversity Plus: LPS Assay (AID 2283079); details: primary human HUVEC with PBMC;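 further: total protein by sulforhodamine B absorbance as a cytotoxicity measure; measured one day after compound addition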
Procedure, shortened: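 SRB viability endpoint: cells fixed with 10% TCA, stained with 0.1% SRB, read at 560 nm, 24 h post-dose. HUVEC/PBMC co-culture; signal change in either direction scored relative to DMSO.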

[13] = read-out: Interleukin-1 alpha (IL1a), IL1A (gene 3552); assay: BSK_LPS_IL1a: BioMAP Diversity Plus: LPS Assay for Interleukin-1 alpha (IL1a) Biomarker Activity (AID 2283080); details: primary human HUVEC with PBMC; actives raise or lower the signal
Procedure, shortened: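 Readout is IL-1a level by ELISA, 24 h post-dose, fitted as gain or loss relative to DMSO. System: LPS-activated human primary co-culture of vascular endothelium and peripheral blood mononuclear cells, with parallel SRB total-protein cytotoxicity.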

[14] = read-out: Monocyte Chemoattractant Protein-1 (MCP1), CCL2 (gene 6347); assay: BSK_LPS_MCP1: BioMAP Diversity Plus: LPS Assay for Monocyte Chemoattractant Protein-1 (MCP1) Biomarker Activity (AID 2283081); details: primary human HUVEC with PBMC; actives raise or lower the signal
Procedure, shortened: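 Secreted MCP-1 read by ELISA at 24 h post-dosing in an LPS-activated co-culture of endothelial cells with peripheral blood mononuclear cells. Fits run in both directions, DMSO as baseline; parallel SRB staining tracks overt cytotoxicity.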

[15] = read-out: Macrophage colony-stimulating factor (MCSF), CSF1 (gene 1435); assay: BSK_LPS_MCSF: BioMAP Diversity Plus: LPS Assay for Macrophage colony-stimulating factor (MCSF) Biomarker Activity (AID 2283083); details: primary human HUVEC with PBMC; actives raise or lower the signal
Procedure, shortened: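 Bidirectional fitting against DMSO was applied to M-CSF levels read by ELISA at 24 h post-dose. The system pairs human umbilical vein endothelium with peripheral blood mononuclear cells; parallel SRB staining tracked cytotoxicity.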

[16] = read-out: Tissue Factor, F3 (gene 2152); assay: BSK_LPS_TissueFactor: BioMAP Diversity Plus: LPS Assay for Tissue Factor Biomarker Activity (AID 2283084); details: primary human HUVEC with PBMC; actives raise or lower the signal
Procedure, shortened: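 Compound was added to an endothelial cell/PBMC co-culture, and after 24 h tissue factor (CD142) was read by ELISA. Gain or loss of signal was fitted against a DMSO baseline, and parallel SRB staining (560 nm) tracked overt cytotoxicity.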

[17] = BSK_LPS_PGE2: BioMAP Diversity Plus: LPS Assay for Prostaglandin E2 (PGE2) Biomarker Activity (AID 2283082); details: primary human HUVEC with PBMC; actives raise or lower the signal
Procedure, shortened: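 PGE2 release measured by ELISA in an LPS-activated co-culture of human umbilical vein endothelial cells and peripheral blood mononuclear cells, read at 24 h post-dosing. DMSO served as baseline for bidirectional curve fitting.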

Measured: AC50

E-selectin (Homo sapiens), sequence (P16581 whole entry, looked up): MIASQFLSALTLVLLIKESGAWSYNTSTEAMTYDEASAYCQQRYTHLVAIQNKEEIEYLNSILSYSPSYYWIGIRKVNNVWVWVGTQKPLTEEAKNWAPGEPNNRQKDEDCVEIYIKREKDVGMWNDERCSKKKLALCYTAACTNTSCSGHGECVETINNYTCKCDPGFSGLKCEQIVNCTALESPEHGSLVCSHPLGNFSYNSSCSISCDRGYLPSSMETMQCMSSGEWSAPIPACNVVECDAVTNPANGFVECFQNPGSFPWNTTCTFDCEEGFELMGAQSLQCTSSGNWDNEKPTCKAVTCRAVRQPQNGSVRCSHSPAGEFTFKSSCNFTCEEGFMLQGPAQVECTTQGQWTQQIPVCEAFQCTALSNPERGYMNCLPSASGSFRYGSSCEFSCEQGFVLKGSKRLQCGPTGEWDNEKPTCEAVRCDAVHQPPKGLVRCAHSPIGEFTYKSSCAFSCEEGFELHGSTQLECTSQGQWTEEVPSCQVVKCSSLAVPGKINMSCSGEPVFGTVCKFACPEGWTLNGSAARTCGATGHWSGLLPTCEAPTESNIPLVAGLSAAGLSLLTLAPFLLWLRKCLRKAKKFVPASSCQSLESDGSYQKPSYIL

COP(=S)(OC)Oc1cc(Cl)c(Cl)cc1Cl
active: [1] 25.4 µM | [7] 32.2 µM | [8] 36.3 µM
inactive: [2] | [3] | [4] | [5] | [6] | [9] | [10] | CD40, CD40 (gene 958) | [11] | [12] | [13] | [14] | [15] | [16]

COC[C@H](C)N(C(=O)CCl)c1c(C)csc1C
inactive: [1] | [2] | [3] | [4] | [5] | [6] | [7] | [8] | [9] | [10] | CD40, CD40 (gene 958) | [11] | [12] | [13] | [14] | [15] | [16]

CCOP(=S)(OCC)SCCS(=O)(=O)CC
inactive: [1] | [2] | [3] | [4] | [5] | [6] | [7] | [8] | [9] | [10] | CD40, CD40 (gene 958) | [12] | [13] | [14] | [17] | [15] | [16]

CCSC(C)CC1CC(=O)C(C(CC)=NOC/C=C/Cl)=C(O)C1 (configuration not stated)
inactive: [1] | [2] | [3] | [4] | [5] | [6] | [7] | [8] | [9] | [10] | CD40, CD40 (gene 958) | [12] | [13] | [14] | [15] | [16]
